Assay outcomes (PubChem)
Hits are enriched below; roughly 1.3% of the tested compounds scored in any of these assays.
PfHsp40 yeast: compounds rescuing yeast from Plasmodium falciparum HSP40 toxicity. S. cerevisiae expressing PfHsp40, growth rescue, ATP luminescence. hit rate 0.68% among 340,000. AID 504582. growth rescue, % at 12.5 µM; in the data active = growth rescue above about 28%, passing the limit was not always enough;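 note: yeast W303a lacking pdr1 and pdr3 grown in galactose medium; growth measured after three days at 30 °C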
BJeLR lethal: kills HRASV12-expressing BJeLR cells | BJeLR (HRASV12) viability, CellTiter-Glo ATP luminescence, 48 h | inhibition, % (concentration not given with the values) | hit rate 0.17% among 300,000 | AID 1554; in the data active = inhibition above about 50%
Sa ugtP lethal: growth inhibition of S. aureus ugtP deletion strain. growth inhibition, % (test concentration not listed). S. aureus RN4220 ugtP deletion, OD600 growth, 16 h. AID 1259309. hit rate 0.54% among 330,000; in the data active = growth inhibition above about 68%
SARS 3CLpro inh: SARS-CoV 3CLpro protease inhibition. AID 1706. recombinant SARS-CoV 3CLpro, quenched FRET peptide cleavage. inhibition, % at 6 µM. hit rate 0.14% among 290,000; in the data active = inhibition above about 12%
RN4220 kill: kills Staphylococcus aureus RN4220 | AID 1259311 | hit rate 0.33% among 330,000 | inhibition, % (no concentration beside the values) | S. aureus RN4220 growth, OD600, 16 h; in the data active = inhibition above about 85%
Numbers stand for hits; 0 = inactive; - = no result given.

SMILES	PfHsp40 yeast	BJeLR lethal	Sa ugtP lethal	SARS 3CLpro inh	RN4220 kill
N#Cc1nc(-c2ccccc2F)oc1NCCN1CCOCC1	0	0	0	0	0
CC(=NNC(=S)NCCc1ccccc1)c1ccc(Cl)cc1Cl	-	-	90	-	0
Cc1cc(C)nc(NS(=O)(=O)c2ccc(NC(=S)NC(=O)C3CCCC3)cc2)n1	0	0	86.0	0	0
Cc1[nH]c2ccccc2c1N=Nc1ccccc1F	170	0	0	0	0
O=C(CN1C(=O)S/C(=C\c2cccs2)C1=O)Nc1ccc(O)c(C(=O)O)c1	0	0	0	0	0
O=C(NNc1ccc(O)cc1)c1ccc(Br)cc1	0	0	91	0	0
CC1CN=C(N(C(=O)Nc2ccccc2)C(C)C)S1 (stereo unspecified)	0	0	0	0	0
CC(=O)Nc1cc2c(cc1Cl)-c1ccccc1C2	0	-	0	-	0
CCc1ccc(/C=C2\SC(=S)N(CCC(=O)NCCCN3CCOCC3)C2=O)cc1	0	102.9	0	0	0
CC(=NNC(=O)c1ccccc1Cl)c1ccccn1	-	-	0	-	0
COC(=O)C1=C(c2ccc(OC(F)(F)F)cc2)C[C@@H]2CC[C@H]1N2C(=O)N1CCC(C)CC1	41	-	-	-	-
CCOc1ccc(-n2c(SCc3ccc([N+](=O)[O-])cc3)nnc2-c2ccccc2)cc1	0	0	85.8	0	0
CCc1sc(C(=O)Nc2ccccc2N2CCOCC2)cc1C	107	0	0	0	0
COc1cc2c(cc1OC)C(=O)N1[C@H]3c4ccccc4OC[C@@H]3[C@H](c3ccccc3)[C@]1(C)C(=O)N2	63	-	-	-	-
CC1CCC(C(C)C)C(OC(=O)Cn2nnc3c(cnn3-c3ccccc3)c2=O)C1 (stereo unspecified)	0	0	0	0	0
C#CCOCCOCCOCCNc1nc(N2CCN(C(=O)CCCCCCCCCCNC(=O)Cn3cc(CCCCCN)nn3)CC2)nc(N2CCN(C(=O)CCCCCCCCCCNC(=O)[C@H]([C@@H](C)CC)n3cc(CCCCN=C(N)N)nn3)CC2)n1	29	-	-	-	-
CCOc1ccc(-c2[nH]ncc2-c2ccccc2)c(O)c1	0	0	0	0	0
Cc1ccc(N(CC(=O)NCc2ccccc2)C(=O)CCC(=O)Nc2nccs2)cc1	0	0	0	0	0
N=C(N)c1ccc(OCCCCCOc2ccc(C(=N)N)cc2)cc1	112.3	0	-	0	-
O=C(c1cnn2c(C(F)(F)F)cc(-c3ccccc3)nc12)N1CCCCC1c1cccnc1 (stereo unspecified)	0	0	0	0	0
O=C(NCC(c1ccco1)N1CCCC1)c1ccc(-n2cccn2)cc1 (stereo unspecified)	0	-	0	-	0
O=C1c2ccccc2C(=O)c2cc(S(=O)(=O)Nc3ccccc3)ccc21	0	0	89	0	96
CCCCC(=O)NC(c1ccco1)c1cc(Cl)c2cccnc2c1O (stereo unspecified)	359.7	0	0	0	0
O=[N+]([O-])c1cccnc1S(=O)(=O)c1ccccc1	104	0	-	0	-
CC(=O)C1=C(c2cccc([N+](=O)[O-])c2)N(C(C)=O)n2c(C)nnc2S1	82.4	0	0	0	0
SMILES	PfHsp40 yeast	BJeLR lethal	Sa ugtP lethal	SARS 3CLpro inh	RN4220 kill
C/C(=N\NC(=S)NC1CCCCC1)c1c(F)cccc1F	45	0	-	0	-
Cc1ccc(-c2nnc(NC(=O)c3ccc([N+](=O)[O-])o3)o2)c(C)c1	0	0	92	-	0
Cc1nnc(SCC(=O)Nc2nsc(-c3ccccc3)n2)s1	0	0	0	0	0
N/C(=N\OC(=O)c1ccc2ccccc2c1)c1ccncc1	0	0	0	0	0
CC(C)NC(=O)N(C)C[C@H]1Oc2ccc(NC(=O)NC3CCCCC3)cc2C(=O)N([C@H](C)CO)C[C@@H]1C	0	-	0	-	0
O=C(COC(=O)c1cc(Cl)ccc1O)NC(=O)NCc1ccccc1	0	-	0	-	0
CCC(NC(=O)Nc1nnc(C(F)(F)F)s1)(C(F)(F)F)C(F)(F)F	0	0	87.9	0	0
CCOc1cc(CNCCSc2nnnn2C)cc(Br)c1OCc1ccccc1F	0	0	0	0	0
O=C(NCc1cccnc1)c1c(O)c2cccc3c2n(c1=O)CCC3	60	0	0	0	0
N/C(=N\OC(=O)c1ccc2ccccc2c1)c1ccccc1Cl	87.3	0	0	0	0
O=C(Nc1nc2ccc(F)cc2s1)C1=NN(c2ccccc2)C(=O)CC1	0	0	0	0	0
CC(OC(=O)CCN1C(=O)C2CC=CCC2C1=O)C(=O)Nc1cccc(Cl)c1 (stereo unspecified)	0	0	0	-	0
Oc1ccc(N=Nc2ccccc2)o1	288	0	0	0	0
CCOC(=O)c1c2c(n(C)c1COC)C(=O)C(=O)c1ccc(Br)cc1-2	-	69.0	-	0	-
S=C(Nc1ccc(OCc2ccccc2)cc1)Nc1cccc(Cl)c1Cl	67	0	0	0	0
CCNC(=S)N=Nc1c(O)[nH]c2ccc([N+](=O)[O-])cc12	0	0	0	0	0
Cc1[nH]n(-c2cccc3ccccc23)c(=O)c1/C=N/NC(=O)c1cccc([N+](=O)[O-])c1	83.0	0	-	0	-
C[C@H]1[C@H](OC(=O)CCC(=O)NCc2ccc(C(=O)O)cc2)O[C@@H]2O[C@@]3(C)CC[C@H]4[C@H](C)CC[C@@H]1C24OO3	188	0	-	0	-
COC(=O)c1ccc(CNC(=O)COC(=O)CCC2CCCC2)cc1	0	0	0	0	0
C#CCOCCOCCOCCNc1nc(N2CCN(C(=O)[C@H]([C@@H](C)CC)n3cc(CCCCN)nn3)CC2)nc(N2CCN(C(=O)[C@H](CCCCN)n3cc(CCCC)nn3)CC2)n1	33	-	-	-	-
O=C(NCCC1=CCCCC1)c1c(O)nc2sccn2c1=O	372.4	0	0	-	0
CC1COc2ccccc2N1S(=O)(=O)c1ccc(Cl)cc1 (stereo unspecified)	32.1	0	0	0	0
Cc1nc(NC(=O)CSc2nnc(-c3ccc4c(c3)OCO4)o2)c(Cl)cc1Cl	0	0	0	0	0
